Measured potencies and affinities stand elsewhere.
target: NAD-dependent protein deacylase sirtuin-5, mitochondrial (Homo sapiens) (UniProt Q9NXA8); assay: blockers of sirtuin-5 peptide desuccinylation – biochemical, fluorescence imaging, cherry-pick, set 6, dose response (AID 720597); settings: Purified SirT5, succinyl-peptide-AMC/trypsin fluorescence; series mostly up to 15 µM; activity change, negative = inhibition: at the top concentration;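 note: lower AMC signal can also come from blocking the trypsin step; 0% = median of neutral control wells and -100% = median of positive control wells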
Sequence (Q9NXA8 whole entry, looked up): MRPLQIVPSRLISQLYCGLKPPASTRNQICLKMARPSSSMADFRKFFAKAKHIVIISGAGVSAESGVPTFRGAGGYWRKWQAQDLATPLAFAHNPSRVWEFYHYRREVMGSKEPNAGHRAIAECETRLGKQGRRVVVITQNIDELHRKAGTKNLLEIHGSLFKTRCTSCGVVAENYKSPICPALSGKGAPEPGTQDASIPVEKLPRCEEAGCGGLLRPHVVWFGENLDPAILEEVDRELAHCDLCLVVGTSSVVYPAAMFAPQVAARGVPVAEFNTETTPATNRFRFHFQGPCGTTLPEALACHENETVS

Activity change, negative = inhibition, inactive:
Cc1noc(C)c1S(=O)(=O)Nc1ccc2c(c1)C(=O)N([C@H](C)CO)C[C@H](C)[C@@H](CN(C)Cc1ccc(C(F)(F)F)cc1)OCCCC[C@H](C)O2 -33.6%
C[C@H]1CN([C@@H](C)CO)C(=O)c2cc(C#CCC3CCCC3)cnc2O[C@H]1CN(C)C(=O)c1cnccn1 -15.1%
Cc1ccc(S(=O)(=O)Nc2ccc3c(c2)C(=O)N([C@@H](C)CO)C[C@H](C)[C@H](CN(C)S(=O)(=O)c2ccccc2)OCCCC[C@@H](C)O3)cc1 5.12%
C[C@@H]1CN([C@H](C)CO)S(=O)(=O)c2ccc(C#CC3CC3)cc2O[C@@H]1CN(C)Cc1ccccc1F -18.8%
C[C@@H]1CN([C@@H](C)CO)S(=O)(=O)c2ccc(C#Cc3ccc(F)cc3)cc2O[C@H]1CN(C)C(=O)NC1CCCCC1 2.16%
C[C@H](CO)N1C[C@H](C)[C@H](CN(C)C(=O)Nc2ccc(C(F)(F)F)cc2)OCCCC[C@H](C)Oc2ccc(NS(=O)(=O)c3ccc(Cl)cc3)cc2C1=O -15.8%
C[C@H]1CN([C@@H](C)CO)S(=O)(=O)c2ccc(C#Cc3ccc(F)cc3)cc2O[C@H]1CN(C)S(=O)(=O)c1ccc(F)cc1 -20%
COc1ccc(NC(=O)Nc2ccc3c(c2)C(=O)N([C@@H](C)CO)C[C@@H](C)[C@H](CN(C)C(=O)Nc2cccc4ccccc24)OCCCC[C@H](C)O3)cc1 -3.45%
COc1ccc(C#Cc2ccc3c(c2)[C@]2(C(=O)N3)[C@H](C(=O)N3CCN(c4ncccn4)CC3)[C@H]3C(=O)O[C@H](c4ccccc4)[C@H](c4ccccc4)N3[C@@H]2c2ccc(OCCO)cc2)cc1 11%
O=S(=O)(c1ccccc1)N1CCCCN2[C@H](C1)[C@H](c1ccc(C#CC3CCCC3)cc1)[C@@H]2CO -17.2%

From PubChem BioAssay AID720597 (Broad Institute, 2013)
